G9a inh – inhibitors of human histone lysine methyltransferase G9a; Q96KQ7; G9a H3K9 monomethylation, AlphaScreen, 2 h; Potency, µM (doses to about 102 µM), inactives show top-dose activity, negative = inhibition, actives largely listed as inhibitors; hit rate 8.8% among 350,000; AID 504332; note: potency is the fitted concentration of half-maximal effect; % is set by controls: 0 for no effect and ±100 for the full control effect; nearly all actives have a fitted effect of over 75% in size
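Using a bead-based AlphaScreen, monomethylated H3K9 product from 2 h room-temperature reactions (G9a 20 nM, peptide 500 nM, SAM 20 uM) was detected with 0.5 ug/mL rabbit anti-H3K9me1 antibody.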
L3MBTL1 block – L3MBTL1 (human) inhibition; Potency, µM (titrated, usually from 57.1 µM), inactives show at the highest dose activity, negative = inhibition, actives largely listed as inhibitors; AID 485360; hit rate 0.66% among 230,000; AlphaScreen L3MBTL1–H3K9me1 peptide binding; note: potency is the fitted concentration of half-maximal effect; % is set by controls: 0 for no effect and ±100 for the full control effect; nearly all actives have a fitted effect of over 60% in size
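L3MBTL1 50 nM + b-AHA-H3(1-15)K9me1 75 nM, 30 min RT; compound added, 30 min RT; streptavidin donor/Ni-chelate acceptor beads 10 ug/mL each final, 30 min RT dark; AlphaScreen read.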
PI5P4K alpha inh – PI5P4K alpha (human) kinase inhibition; P48426; PI5P4Kalpha enzyme, ADP-Glo luminescence, 60 min; stronger effect = lower value; max response, %; hit rate 1.2% among 330,000; AID 652105; active = max response of -50% or lower; inconclusive = between -30% and -50%; inactive = -30% or higher; note: value at the top dose of about 77 µM; % is set by controls: 0 for no effect and ±100 for the full control effect
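Single end-point luminescence (ADP-Glo) quantified ADP from PI5P4Kalpha turnover; ATP 5 microM final, 1 h at RT, 0.1% CHAPS and 0.28 mM EGTA in HEPES pH 7.4.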
HP1b chromo inh – blocks HP1-beta chromodomain binding to methylated histone tails; P83916; AlphaScreen HP1-beta / biotin-H3K9me3 peptide binding; Potency, µM (doses to about 114 µM), for the others: top-dose activity change, negative = inhibition, hits mostly inhibitors; hit rate 0.56% among 390,000; AID 540317; note: potency is the fitted concentration of half-maximal effect; nearly all actives have a fitted effect of over 70% in size
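HP1-beta protein (50 nM final) preincubated 30 min at room temperature with biotinylated H3(1-18)K9me3 peptide (50 nM) in PBS pH 7.4, 0.01% Tween-20, then compound added for 30 min. AlphaScreen streptavidin donor/nickel chelate acceptor beads (10 ug/mL final), 30 min dark, luminescence read.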
BAZ2B block – BAZ2B (human) inhibition; AlphaScreen BAZ2B-H3K14Ac peptide displacement; Potency, µM (titrated, usually from 114 µM), for inactives: at the highest dose activity change, negative = inhibition, hits mostly inhibitors; hit rate 4.4% among 360,000; note: potency is the fitted concentration of half-maximal effect; % is set by controls: 0 for no effect and ±100 for the full control effect; nearly all actives have a fitted effect of over 60% in size
Target sequence (Q9UIF8 whole entry, looked up): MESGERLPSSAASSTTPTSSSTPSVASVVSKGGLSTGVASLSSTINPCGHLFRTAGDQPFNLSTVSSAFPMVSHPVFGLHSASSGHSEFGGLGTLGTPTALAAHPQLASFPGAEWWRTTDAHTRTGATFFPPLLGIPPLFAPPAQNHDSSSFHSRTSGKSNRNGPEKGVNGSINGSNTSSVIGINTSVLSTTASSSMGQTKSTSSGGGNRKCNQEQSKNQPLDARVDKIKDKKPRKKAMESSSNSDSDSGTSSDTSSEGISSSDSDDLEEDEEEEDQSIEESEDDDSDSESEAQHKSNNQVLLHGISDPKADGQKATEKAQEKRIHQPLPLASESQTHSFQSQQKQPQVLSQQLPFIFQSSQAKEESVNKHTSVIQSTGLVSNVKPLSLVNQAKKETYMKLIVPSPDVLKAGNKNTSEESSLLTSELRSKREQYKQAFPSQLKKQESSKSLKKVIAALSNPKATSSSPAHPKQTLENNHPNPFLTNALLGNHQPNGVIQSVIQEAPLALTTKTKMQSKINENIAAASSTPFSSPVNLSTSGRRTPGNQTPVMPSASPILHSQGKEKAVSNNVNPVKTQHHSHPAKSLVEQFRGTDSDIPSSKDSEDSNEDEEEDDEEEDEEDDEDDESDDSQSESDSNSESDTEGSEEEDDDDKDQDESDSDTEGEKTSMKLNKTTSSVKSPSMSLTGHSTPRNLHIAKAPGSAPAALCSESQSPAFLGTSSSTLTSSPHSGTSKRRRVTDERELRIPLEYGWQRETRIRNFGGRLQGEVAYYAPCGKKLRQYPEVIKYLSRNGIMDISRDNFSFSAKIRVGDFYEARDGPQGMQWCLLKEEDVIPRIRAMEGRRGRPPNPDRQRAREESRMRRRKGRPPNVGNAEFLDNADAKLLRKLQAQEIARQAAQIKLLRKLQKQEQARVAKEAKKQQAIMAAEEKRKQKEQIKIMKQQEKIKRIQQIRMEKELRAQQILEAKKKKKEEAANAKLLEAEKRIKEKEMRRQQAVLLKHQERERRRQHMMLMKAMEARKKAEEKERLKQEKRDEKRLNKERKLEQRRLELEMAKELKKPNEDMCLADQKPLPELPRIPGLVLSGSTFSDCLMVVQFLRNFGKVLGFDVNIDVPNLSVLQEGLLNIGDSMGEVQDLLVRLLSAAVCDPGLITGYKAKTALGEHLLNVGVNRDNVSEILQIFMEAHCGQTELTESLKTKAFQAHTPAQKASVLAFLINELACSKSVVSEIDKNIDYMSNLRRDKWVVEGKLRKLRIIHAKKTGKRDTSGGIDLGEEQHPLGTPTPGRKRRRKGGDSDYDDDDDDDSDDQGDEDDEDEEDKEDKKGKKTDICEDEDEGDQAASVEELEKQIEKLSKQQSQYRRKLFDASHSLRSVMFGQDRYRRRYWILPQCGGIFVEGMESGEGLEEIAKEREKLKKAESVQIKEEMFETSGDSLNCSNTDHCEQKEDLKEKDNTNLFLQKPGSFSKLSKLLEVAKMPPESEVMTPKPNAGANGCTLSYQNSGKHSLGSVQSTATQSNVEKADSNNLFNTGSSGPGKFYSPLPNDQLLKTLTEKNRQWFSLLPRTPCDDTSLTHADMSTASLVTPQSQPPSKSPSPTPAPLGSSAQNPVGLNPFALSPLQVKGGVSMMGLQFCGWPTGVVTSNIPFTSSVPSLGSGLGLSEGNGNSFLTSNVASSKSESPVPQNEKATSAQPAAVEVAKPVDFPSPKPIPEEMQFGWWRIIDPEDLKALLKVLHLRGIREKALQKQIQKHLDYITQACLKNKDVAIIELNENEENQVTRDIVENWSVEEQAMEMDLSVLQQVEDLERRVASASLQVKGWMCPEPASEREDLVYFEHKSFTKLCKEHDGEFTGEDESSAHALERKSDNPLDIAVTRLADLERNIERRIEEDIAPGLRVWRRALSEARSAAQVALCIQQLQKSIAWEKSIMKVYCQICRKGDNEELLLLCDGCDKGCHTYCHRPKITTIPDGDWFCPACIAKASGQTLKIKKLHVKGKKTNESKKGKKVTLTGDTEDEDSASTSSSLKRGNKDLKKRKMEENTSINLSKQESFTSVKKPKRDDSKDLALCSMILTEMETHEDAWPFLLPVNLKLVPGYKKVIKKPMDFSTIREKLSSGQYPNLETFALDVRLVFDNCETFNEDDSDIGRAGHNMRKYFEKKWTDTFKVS
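Compounds, titrated to a top concentration of 110 uM, were incubated 30 min at room temperature with preformed BAZ2B/acetyl-K14 H3 peptide complex (50 nM each). Proximity signal was measured by AlphaScreen after 20 min with beads.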
JMJD2A Tudor inh – inhibitors of human JMJD2A Tudor domain; O75164; AlphaScreen JMJD2A-Tudor / H3K4me3 peptide binding; Potency, µM (doses to about 114 µM), without a hit: at the highest dose activity change, negative = inhibition, actives largely listed as inhibitors; hit rate 4.4% among 390,000; AID 504339; note: potency is the fitted concentration of half-maximal effect; % is set by controls: 0 for no effect and ±100 for the full control effect; nearly all actives have a fitted effect of over 50% in size
The depositor's hits bear a star; ? = inconclusive; . = no result given; [ ] = another dose, or the depositor's remark. The list is not random: actives were taken first. Their share in the collection is about 11%. Unless noted, calls come from the whole dose curve; as a rule, active = well fitted inhibition curve with a large enough effect; inconclusive = small, poorly fitted or top-dose-only effect; inactive = no such curve, though single readings can be large or run the other way.

SMILES | G9a inh | L3MBTL1 block | PI5P4K alpha inh | HP1b chromo inh | BAZ2B block | JMJD2A Tudor inh
Cc1nnc(N/N=C\c2ccc(-c3ccccc3[N+](=O)[O-])o2)n1N | 6.3µM* | -12% | -3 | -8% | 71µM* | ?
COc1ccccc1CNC(=O)CCn1c(=O)c2cccn2c2cccnc21 | -32%[59 µM] | . | . | 30% | ? | -14%
CCOC(=O)c1c(-c2ccc(C)o2)csc1NC(=O)COC(=O)c1cccs1 | 10µM* | -15% | -26 | 33% | -3% | -16%
COc1ccc(NS(=O)(=O)c2ccc(-c3n[nH]c(=S)n3Cc3ccccc3)cc2)cc1 | 4µM* | -15% | -6 | -15% | -35% | 25µM*
Cc1ccc(S(=O)(=O)Oc2ccc(/C=N/NC(=O)c3nn(C)cc3Cl)cc2)cc1 | -11%[59 µM] | ? | -4 | 21% | -1% | -5%
C=C(C)CSc1nnc([C@@H]2CCCN2)o1 | ? | . | -1 | 48% | 50µM* | 50µM*
COc1ccc(/C=C/C(=O)NCC(c2ccc(F)cc2)N2CCOCC2)cc1OC (centres undefined) | 79µM* | . | -3 | 51% | -2% | -5%[11.4 µM]
CCN(CCCNC(=O)c1c(C)cc(=O)oc1C)c1cccc(C)c1 | 13µM* | -14% | . | 3% | ? | ?
Cn1cccc1C(=O)N1CCC2(CC1)CCN(c1ccccn1)CC2 | -2%[12.7 µM] | . | . | . | . | .
CCOc1ccc2oc(C(=O)Nc3ccc4c(c3)OCO4)c(C)c2c1 | -10% | . | -15 | 30% | -32% | -15%
c1ccc(Nc2ccccn2)cc1 | 6%[59 µM] | . | -11 | ? | 1% | 22µM*
O=C1Cc2cc(S(=O)(=O)N3CCN(c4ccccc4)CC3)ccc2N1 | ? | -3% | -1 | 23% | -27% | -12%
CCOC(=O)c1ccc(-n2c(-c3ccco3)nc3ccccc3c2=O)cc1 | -5% | -2% | -2 | 25% | -28% | -23%
Cc1ccc(CSc2nc(-c3ccccc3C)nc3c2Cc2c(CO)cnc(C)c2O3)cc1 | 5%[59 µM] | . | . | 23% | -12% | -5%
CCN1C(=O)/C(=C2/C=Cc3cc(C)ccc3N2CC)N(C)C1=S | 11µM* | -10% | -24 | ? | 40µM* | 16µM*
CCOc1ccc(NC(=S)NC(=O)/C=C/c2ccco2)cc1 | 9%[0.501 µM] | 1%[2.29 µM] | -12 | 7% | -5% | -19%
Cc1cccc(N2C(=O)CS(=O)(=O)C23C(=O)N(Cc2c(F)cccc2Cl)c2ccccc23)c1 (centres undefined) | -33%[59 µM] | . | . | 16% | 2%[57.1 µM] | -17%
COc1ccc2oc(=O)cc(CN3CCN(C(=O)c4ccccc4Br)CC3)c2c1 | ? | . | . | 28% | -16% | -8%
Cc1ccnc(NC(=S)NC(=O)c2cncc(Br)c2)c1 | 0.63µM* | 4% | -2 | 24% | -39% | 3%
CCN(CC)S(=O)(=O)c1ccc(NC(=O)c2cc3ccc4cccnc4c3[nH]2)cc1 | -5%[59 µM] | . | . | 24% | 2%[57.1 µM] | -10%
COc1ccc(/C(O)=C2\C(=O)C(=O)N(CCN(C)C)C2c2cccc(OC)c2OC)cc1Cl (centres undefined) | 45µM* | -6% | 2 | 3% | ? | ?
COc1ccc(OC)c(NC(=O)c2cc3c(s2)-c2ccccc2SC3)c1 | 26%[59 µM] | . | . | 24% | 7% | -6%
CC(=O)Nc1ccc(NC(=O)C(C)OC(=O)c2ccc(-n3cnnn3)cc2)cc1 (centres undefined) | 16%[2.33 µM] | 3% | 6 | 27% | 7% | -25%
CCOc1ccc(Br)cc1C1C(C(=O)Nc2ccccc2OC)=C(C)Nc2nnnn21 (centres undefined) | -2%[59 µM] | . | . | 21% | -10% | -12%
NC(=S)NNc1c(F)c(F)c(F)c(F)c1F | 35µM* | 15% | -54* | ? | -21% | ?
SMILES | G9a inh | L3MBTL1 block | PI5P4K alpha inh | HP1b chromo inh | BAZ2B block | JMJD2A Tudor inh
CCn1cnc2c(Nc3ccc(CCC(=O)N=C(N)N)cc3)nc(C#N)nc21 | . | . | . | . | . | -9%
COc1ccc(-c2nc(-c3ccc(Br)o3)no2)cc1OC | -10%[59 µM] | 0% | 0 | 34% | 8% | -9%
Cc1ccc(NC(=O)c2cncc(Br)c2)cc1S(=O)(=O)N(C)C | 13% | 4% | -15 | ? | 3% | 13µM*
Fc1cccc(CN2CCCCCCC2)c1 | 13µM* | 5% | . | ? | ? | 2µM*
COc1ccc(CNCCC(c2ccc(C)cc2)c2ccco2)cc1 (centres undefined) | 5µM* | . | . | ? | 79µM* | 25µM*
CC(Sc1nnc(-c2ccco2)n1C)C(=O)Nc1nccs1 (centres undefined) | -31% | 3% | 1 | 21% | -33% | 32µM*
Cc1[nH]c2ccccc2c1N=Nc1c(C)n(C)n(-c2ccccc2)c1=O | 40µM* | 10% | -9 | 11% | ? | -34%
O=c1cc(CN2CCN(Cc3ccccc3)CC2)c2ccc(O)cc2o1 | 5% | . | 2 | -1% | -19% | -21%
OC(COC(c1ccccc1)c1ccccc1)CN1CCOCC1 (centres undefined) | 1% | 21% | -5 | 18% | 3% | ?
COc1cc(/C=C/C(=O)C2C(=O)C=C(C)OC2=O)cc(OC)c1O (centres undefined) | 50µM* | -12% | 3 | -2% | 56µM* | -31%
Cc1cn(C)c(CC(=O)NCc2ccccc2Cl)c1C(=O)O | 1%[59 µM] | . | . | 20% | -9% | -29%
CN(C)CCN(C(=O)C1CCN(S(=O)(=O)c2cccs2)CC1)c1nc2ccc(F)cc2s1 | 28µM* | 9% | -1 | -17% | ? | ?
O=C(C[n+]1ccc(CCSc2ccc(F)cc2)cc1)c1ccccc1 | 22µM* | -22% | -53* | 45µM* | 5% | ?
Cc1cccc(-n2c(=O)c3c4c(sc3n3c(=S)[nH]nc23)CCC4)c1 | ? | . | -17 | 28% | -30% | 18µM*
Nc1ncnc2c1c(-c1ccc(Oc3ccccc3)cc1)cn2C1CCCC1 | 14µM* | ? | -24 | ? | 40µM* | 45µM*
CN(C)S(=O)(=O)c1cccc(NC(=S)N/N=C/c2ccco2)c1 | -25% | -21% | -3 | -5% | -28% | -33%
CC[C@@]1(c2cccc(C)c2)C(=O)N(C(=O)OC)N1C(=O)OC | 45µM* | 1% | -9 | 42% | ? | -26%
COC(=O)c1cc(=O)nc2sc(-c3cccs3)nn12 | 2%[12.7 µM] | 8% | . | 30% | 0% | -13%
Cn1ncc(C(N)=O)c1NC(=S)NC(=O)c1ccc(Br)o1 | 18µM* | . | ? | -8% | -28% | -12%
N#Cc1nc(-c2ccccc2)oc1NCc1ccco1 | ? | ? | 0 | 16% | 50µM* | -29%
CCOc1ccc(C2/C(=C(\O)c3ccc4c(c3)OCCO4)C(=O)C(=O)N2CCCn2ccnc2)cc1OC (centres undefined) | -7% | . | 3 | 27% | -19% | -23%
CC(=O)N1CCc2c(sc(NC(=O)Cc3ccc(F)cc3)c2C#N)C1 | 22% | . | 4 | 22% | 1% | 0%
C#CCOCCOCCOCCNc1nc(N2CCN(C(=O)[C@H](CCCCN)n3cc(C(N)COC(=O)C(F)(F)F)nn3)CC2)nc(N2CCN(C(=O)[C@H](CCCCN)n3cc(C(N)CC(C)C)nn3)CC2)n1 (some centres undefined) | ? | . | . | . | 79µM* | .
COCC(=O)N[C@H]1C=C[C@@H](CC(=O)OC)O[C@@H]1CO | . | . | -9 | . | . | .

Screening results (PubChem BioAssay)
